# Assay outcomes deposited in PubChem by The Scripps Research Institute Molecular Screening Center.
# The entries come from a sample that favours hits as a whole.
# SF-1 inh = blocks the human nuclear receptor SF-1. AID 525. Q13285. 65,000 compounds, 0.55% hits. CHO-K1 Gal4-SF-1 LBD luciferase reporter. inhibition, % at 10 µM;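 active means inhibition above the mean inhibition of all tested compounds plus 3 SD, cut at about 48% in these data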;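 further: 0% = SF-1 transfected cells with DMSO and 100% = mock-transfected cells lacking SF-1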
# Target sequence (Q13285 whole entry, looked up, the tested form may be a part): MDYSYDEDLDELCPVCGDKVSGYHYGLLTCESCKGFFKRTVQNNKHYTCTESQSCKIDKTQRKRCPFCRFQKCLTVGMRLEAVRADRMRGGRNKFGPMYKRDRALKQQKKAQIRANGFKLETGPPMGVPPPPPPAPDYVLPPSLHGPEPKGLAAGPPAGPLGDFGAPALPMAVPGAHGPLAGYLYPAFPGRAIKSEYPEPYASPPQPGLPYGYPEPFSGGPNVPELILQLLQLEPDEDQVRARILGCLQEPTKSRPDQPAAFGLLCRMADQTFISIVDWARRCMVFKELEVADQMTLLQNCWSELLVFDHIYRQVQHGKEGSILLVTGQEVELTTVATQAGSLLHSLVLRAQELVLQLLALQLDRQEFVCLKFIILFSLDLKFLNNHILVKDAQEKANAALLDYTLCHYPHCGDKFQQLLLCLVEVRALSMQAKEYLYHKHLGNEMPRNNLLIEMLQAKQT
# Active calls of the source: *.
SMILES,SF-1 inh
CCN(CCCNC(=O)CC1Oc2ccc(C)cc2NC1=O)Cc1ccccc1 (stereo unspecified),-8
COc1ccc(-c2nc(-c3ccncc3)no2)cc1OC,-74
Cc1ccc2cc(CCNC(=O)c3ccco3)c(=O)[nH]c2c1C,-63
COc1ccc(OC)c(N(CC(=O)N2CCN(c3cc(Cl)ccc3C)CC2)S(C)(=O)=O)c1,12
COC(=O)c1ccc(COc2ccc(-c3nn[nH]n3)cc2)cc1,-24
CCn1cc(Br)c(C(=O)Nc2ccc(F)c(Cl)c2)n1,-35
COc1ccc(-c2c(C)n([O-])c3c([n+]2=O)CCC3)cc1OC,-4
C=CCn1c(SCc2c(C)noc2C)nc2cc(C(=O)O)ccc2c1=O,-17
CS(=O)(=O)N1CCC(C(=O)NCc2ccco2)CC1,10
O=C1CCN(Cc2nnnn2CC2CCCO2)c2ccccc2N1 (stereo unspecified),3
CC(=O)c1cnc2cc(-c3ccccc3)nn2c1C,-50
O=C(OC(C(=O)NCc1ccc2c(c1)OCO2)c1ccc(Cl)cc1)c1ccco1 (stereo unspecified),5
O=C(c1cccs1)c1cn(CC(=O)N2CCc3ccccc3C2)c2ccccc12,4
CN(c1ccccc1)S(=O)(=O)c1ccc(C(=O)Nc2nnc(-c3ccc(F)cc3)o2)cc1,1
O=C(CCNc1ccccc1)c1ccc2c(c1)OCO2,-62
COC(=O)COc1ccc(S(=O)(=O)N2CCN(c3ccccc3F)CC2)cc1,5
Cc1nc2sc(C(c3ccco3)N3CCC(Cc4ccccc4)CC3)c(O)n2n1 (stereo unspecified),-12
CSc1nc(C)c2c(c1C#N)CCCC2,0
COc1ccc(-c2noc(CCCOc3ccccc3)n2)cc1OC,11
CCOc1ccc(C)cc1S(=O)(=O)Nc1cccnc1,-12
COCCn1c(SCc2nc3ccccc3s2)nc2ccccc21,-50
c1csc(CNc2ncnc3sccc23)c1,51*
Cn1nc(CC(=O)Nc2ccc(N3CCN(C(=O)OC(C)(C)C)CC3)cc2)c2ccccc2c1=O,63*
O=C(CSC1=NCCS1)Nc1ccnc2ccccc12,67*
Cn1c(N2CCN(C(=O)NCc3ccccc3)CC2)nc2ccccc21,8
SMILES,SF-1 inh
C=CCNC(=O)C1CCN(c2nc(C)cc(-c3ccccc3)n2)CC1,-102
CCOC(=O)c1oc2ccc(S(=O)(=O)Nc3ccc4c(c3)n(C)c(=O)n4C)cc2c1C,57*
CN(C)CCCOC(=O)c1ccc(Br)cc1,4
COC(=O)c1ccc2c(=O)n(CCN3CCOCC3)c(SCC(=O)c3ccccc3)nc2c1,-8
COc1ccc(CCNc2nnc(Sc3nnnn3-c3ccccc3)s2)cc1OC,68*
CCCCS(=O)(=O)NC1=NCN(CCOC(=O)c2ccccc2)CN1,4
CCCc1nc(-c2ccc(-c3ccc(F)cc3)cc2)no1,-53
Oc1c(CN2CCCCC2)cc(Br)c2cccnc12,69*
CC1CCCC(NC(=O)C2CCN(S(=O)(=O)N3CCC4(CC3)OCCO4)CC2)C1C (stereo unspecified),0
COc1ccc(NC(=O)NCCCN2CCN(c3cc(C)ccc3C)CC2)cc1,49*
Cc1cc(NC(=O)c2ccc3c(c2)OCO3)no1,-60
CCOC(=O)C1CCN(S(=O)(=O)c2ccc(-c3nc4ccccc4s3)s2)CC1,-68
CCNc1nc(N)c(C(=O)c2ccc(Cl)s2)s1,-31
c1ccc(N2CCN(c3nc4cc5c(cc4s3)OCO5)CC2)cc1,-55
COc1ccc(CNC(=O)C2CC(=O)N(c3ccc(OCC(=O)N4C(C)CCCC4C)cc3)C2)cc1 (stereo unspecified),15
COc1ccc(-c2noc(C3CCCN(C(=O)CCc4ccccc4)C3)n2)cc1 (stereo unspecified),4
Cc1ccc(Nc2nc3nonc3[nH]c2=O)cc1,-31
O=C(NC1CC1)C1CC(=O)N(C2CCCCC2)C1 (stereo unspecified),-2
Cc1ccc(-c2cnc(NC(=O)CCC(=O)N3CCCCC3)n2C)cc1,65*
COc1cccc(-n2nc(C(=O)O)c3ccccc3c2=O)c1,-8
COC(=O)c1ccc(S(=O)(=O)NCCSc2nnc3c4ccccc4n(C)c3n2)cc1,-2
CCOC(=O)c1c(C)[nH]c(C)c1C(=O)COC(=O)CCOc1ccccc1OC,-2
c1ccc(OCCOc2ncnc3sccc23)cc1,-53
Nc1nnnn1/N=C/C(Br)=C/c1ccccc1,96*
CCOC(=O)N1CCC(NC(=O)c2cccc3c2C(=O)N(CCOC)C3)CC1,4
SMILES,SF-1 inh
COc1ccc(NC(=O)Cn2c(=O)sc3ccccc32)c(OC)c1,12
CCCOc1ccc([C@@H]2C3CN(C(=O)OCC)CC=C3C(C#N)=C(N)C2(C#N)C#N)cc1OC (stereo partly specified),6
ClC(Br)=C(n1cnc2ccccc21)n1cnc2ccccc21,10
CCn1c(=NC(=O)CN2C(=O)CCC2=O)sc2c(C)cc(C)cc21,34
Brc1ccc(-c2cnc(-c3cccs3)o2)cc1,-52
Cc1c(S(=O)(=O)Nc2cc(Cl)ccc2Cl)c(=O)n(C)c(=O)n1C,14
c1ccc(OCCSc2nnc3sc4ccccc4n23)cc1,54*
c1ccc(OCCSc2ncnc3nc[nH]c23)cc1,-24
O=C(/C=C\Nc1cccc(F)c1)c1ccc2c(c1)OCO2,58*
O=C(CCSc1ccccc1)N1CCOCC1,-52
NC(=O)c1cc(Cl)cn(-c2ccccc2)c1=O,24
O=C(CCNS(=O)(=O)c1cccc2nonc12)NC1CCCc2ccccc21 (stereo unspecified),5
Cc1cc(N2CCc3ccccc32)n2ncnc2n1,16
O=C(COc1ccc(Cl)cc1Cl)Nc1ccccn1,-19
CCCc1noc(-c2ccc(-c3ccccc3)cc2)n1,-55
COc1ccc(C(=O)Nc2ccccc2-c2nnn(CC(=O)NCc3ccco3)n2)cc1,8
CC(C)Cc1cc(C(=O)N2CCN(c3ccc(F)cc3)CC2)no1,-1
Cc1nn(-c2nc3ccccc3s2)c(N)c1Sc1ccc(F)cc1,-63
COC(=O)c1ccc(Oc2cc(C)nc(SC)n2)cc1,-71
CN1C2C=C3C(C#N)=C(N)C(C#N)(C#N)[C@@H](c4ccc(Cl)cc4)[C@@H]3C1CC2 (stereo partly specified),49*
O=[n+]1cc(-c2cc3ccccc3o2)n([O-])c2c1CCCC2,-6
Cc1cnc(NC(=O)CN2CCN(c3ccccn3)CC2)s1,61*
CC1(C)CC(=O)C2=C(C1)Nc1ccccc1N=C2,-58
Cc1ccc(NC(=O)Cc2nn(C)c(=O)c3ccccc23)cc1F,80*
O=C(CCc1nc(-c2ccccc2F)no1)NCCc1ccccc1Cl,-2
SMILES,SF-1 inh
C1=C(C(c2nnnn2C2CCCCC2)N2CCCCC2)COc2ccccc21 (stereo unspecified),19
Cc1cc(NC(=O)c2cc(-c3ccccn3)nc3ccccc23)no1,7
Oc1ccc(N2CCN(c3ncnc4sc5c(c34)CCC5)CC2)cc1,50*
c1cc2c(nn1)CCc1nonc1-2,8
CCN(CC)CCCN1C(=O)C(O)=C(C(=O)c2cc3cccc(OC)c3o2)C1c1ccncc1 (stereo unspecified),-12
O=C(NCc1cccs1)c1cc2c(s1)CCCC2,-25
CSc1nnc(-c2ccc(S(=O)(=O)N3CCOCC3)cc2)n1CC1CCCO1 (stereo unspecified),-1
CCOCCCNC(=O)CS(=O)(=O)Cc1nc(-c2cccc(OC)c2)oc1C,-6
Cc1[nH]c2ccc(-c3nnc(SCC(=O)NCc4ccco4)n3Cc3ccccc3)cc2c1C,1
O=C(NC1CC1)C1CCCN(C(=O)Nc2ccc(F)cc2)C1 (stereo unspecified),3
FC(F)(F)c1ccc(N2CCN(c3cc(-c4ccccc4)nc4ncnn34)CC2)nc1,71*
